Rce1 inh – yeast Ras-converting enzyme inhibition; AID 2563; calls only; 290,000 tested, 0.27% active; Q03530; yeast membranes, quenched prenylated peptide cleavage fluorescence;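 active = fall in fluorescence gain of 50% or more versus controls, with final raw signal at or below 3038400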;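 also: plate controls were neutral control wells for no effect and wells lacking membranes for full effect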
Kir21 block – blocks the mouse Kir2.1 inward-rectifier potassium channel | P35561 | HEK293-Kir2.1, FluxOR thallium flux fluorescence; hits give low values | 310,000 tested, 0.85% active | B-score at 10 µM;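 active = fluorescence ratio B-score at or below minus 3 SD of library scores, with starting-brightness B-score within 2 SD, cut at about -4.2 in these data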;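 also: channel flux triggered by added potassium and thallium sulfate stimulus; B-score of peak minus minimum fluorescence over baseline after thallium stimulus; more negative B-score means stronger Kir2.1 block with less thallium influx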
CHT inh – human CHT choline transport inhibition; CHT-expressing cells, membrane potential dye, choline response; hits give low values; B-score at 10 µM; 310,000 tested, 0.86% active; AID 488975;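 active = B-score over 3 SD under the library average, and starting fluorescence ratio not unusually high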;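 also: choline stimulus applied at its EC90 after an EC20 pre-addition; B-score computed on integrated fluorescence ratio after choline addition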
CHT allo act – human CHT allosteric activation; Q9GZV3; CHT-expressing cells, membrane potential dye, choline EC20; hits give high values; LV-AA mutant CHT in HEK293 cells; B-score at 10 µM; 310,000 tested, 0.49% active;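 active = initial fluorescence not abnormally high and integrated response B-score, plate-corrected, over 3 SD above library mean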
TMEM16A act – activators or potentiators of mouse TMEM16A chloride channel; 340,000 tested, 0.3% active; HEK293 TMEM16A/YFP-H148Q/I152L, iodide quench fluorescence; hits give low values; B-score at 10 µM; Q8BHY3;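 active = fluorescence-ratio B-score plate-corrected deviation score at least 3 library SD below zero, with starting fluorescence score within 5 deviations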;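 also: channel opened by trigger with iodide after compound preincubation; score built on the fluorescence ratio of max minus min over baseline; more negative score means more quench and so TMEM16A activation or potentiation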
Target sequence (Q8BHY3 whole entry, looked up): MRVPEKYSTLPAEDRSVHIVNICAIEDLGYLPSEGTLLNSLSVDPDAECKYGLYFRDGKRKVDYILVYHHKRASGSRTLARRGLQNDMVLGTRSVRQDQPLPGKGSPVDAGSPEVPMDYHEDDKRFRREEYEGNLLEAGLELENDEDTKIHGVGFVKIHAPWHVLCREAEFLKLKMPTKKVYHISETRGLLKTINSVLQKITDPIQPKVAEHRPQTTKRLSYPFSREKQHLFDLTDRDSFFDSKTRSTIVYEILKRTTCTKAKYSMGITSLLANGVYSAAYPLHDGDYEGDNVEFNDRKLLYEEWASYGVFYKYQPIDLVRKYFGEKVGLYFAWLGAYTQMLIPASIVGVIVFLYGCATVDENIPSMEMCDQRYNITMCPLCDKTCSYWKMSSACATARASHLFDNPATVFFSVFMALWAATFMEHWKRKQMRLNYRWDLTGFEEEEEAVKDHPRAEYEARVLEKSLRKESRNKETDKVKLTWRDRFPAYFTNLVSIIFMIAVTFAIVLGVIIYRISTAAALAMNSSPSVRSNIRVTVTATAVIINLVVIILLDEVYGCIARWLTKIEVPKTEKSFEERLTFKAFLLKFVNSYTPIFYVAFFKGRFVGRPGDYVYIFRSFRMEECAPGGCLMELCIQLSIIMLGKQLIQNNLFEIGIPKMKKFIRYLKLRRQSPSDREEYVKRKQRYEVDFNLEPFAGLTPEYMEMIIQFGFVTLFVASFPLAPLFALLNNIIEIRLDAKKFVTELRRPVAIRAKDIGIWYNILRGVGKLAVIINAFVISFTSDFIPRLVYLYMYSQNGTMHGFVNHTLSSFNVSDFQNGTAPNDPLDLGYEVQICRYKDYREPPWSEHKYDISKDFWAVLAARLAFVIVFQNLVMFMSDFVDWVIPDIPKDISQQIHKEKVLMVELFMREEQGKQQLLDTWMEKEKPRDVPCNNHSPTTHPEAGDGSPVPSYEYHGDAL
ANO1 block – blocks the mouse calcium-activated chloride channel TMEM16A; normalized B-score (activity score, 25-100; higher = stronger inhibition) at 10 µM; Q8BHY3; AID 588511; 310,000 tested, 1.2% active; HEK293 TMEM16A/YFP iodide influx fluorescence, ionomycin;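 active = ratio plate-corrected score three or more library SD toward inhibition, starting fluorescence score within five deviations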;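 also: score derived from kinetic fluorescence span divided by baseline fluorescence per well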
CHT inh conf – human CHT inhibition, confirmatory screen. shares compounds with CHT inh. CHT-expressing cells, choline membrane potential dye; LV-to-AA substituted CHT, HEK293 cells. CHT activity remaining % of control (hits give low values), % at 10 µM. 2,400 tested, 70% active. AID 493221;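 active = choline transporter activity left, mean of duplicates at 10 µM, below buffer-only control mean minus 3 SD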;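 also: depolarization triggered by choline at its EC90 following an EC20 pre-addition; 0% = hemicholinium-3 full block and 100% = buffer-only control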
HEK293 MPD ctr – CHT inhibitor counter-screen hit in parental HEK293 cells | membrane potential ratio readout (active if shifted either direction beyond buffer ±3SD; no single direction) at 10 µM | membrane potential dye, choline response; active = decrease or increase beyond buffer ±3SD | shares compounds with CHT inh | AID 493222 | 2,400 tested, 4% active;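 also: parental cells lack the transporter so any hit is non-specific; ratio is peak minus trough fluorescence over baseline after EC90 choline challenge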
* hit, by the source's call; i = inactive; . = no result given. Shown are actives, neighbours in structure and some others; about 3.2% of the full set was active somewhere.

SMILES	Rce1 inh	Kir21 block	CHT inh	CHT allo act	TMEM16A act	ANO1 block	CHT inh conf	HEK293 MPD ctr
Cc1nn(-c2ccccc2)c(C)c1C(=O)OCC(=O)NC(=O)NC1CCCC1	i	0.78	-10.6*	i	i	i	60.3%*	i
Cc1ccc(NC(=O)C(OC(=O)c2cnc(C)cn2)c2ccccc2)c([N+](=O)[O-])c1 (stereo not drawn)	i	0.7	i	i	i	i	.	.
O=C(Nc1ccccc1Cl)C1CCCN(c2ncnc3c2nc2n3CCCCC2)C1 (stereo not drawn)	i	0	-5.19*	i	i	i	25.6%*	i
Cc1c(-c2ccc(Cl)cc2Cl)nc2ccccc2c1C(=O)NCCN1CCOCC1	i	1.12	i	i	i	i	.	.
COc1ccc(C2=Nn3c(nnc3-c3ccccc3OC)SC2)cc1OC	i	-1.87	-6.86*	i	i	i	47.7%*	i
CN(Cc1nc(-c2cccnc2)no1)S(=O)(=O)c1ccc(Br)cc1	i	-2.74	-5.66*	i	i	i	61.9%*	i
CCN(CC)S(=O)(=O)c1cccc(C(=O)Nc2cc(C)cc(C)c2)c1	i	-0.01	i	i	i	i	.	.
COc1ccc(OCc2nnc(SCC(=O)c3c(N)n(C)c(=O)n(C)c3=O)n2-c2ccccc2F)cc1	i	0.53	i	i	.	i	.	.
CCc1ccc(Nc2n[n+](-c3ccccc3)c(-c3cccc(C)c3)s2)cc1	.	.	-14.8*	i	i	i	48.7%*	2.6*
O=C(CC(=O)c1ccccc1)Nc1ccc(Cl)cc1	i	1.7	i	i	i	i	.	.
COc1ccc(-c2cn(Cc3ccc(C(N)=O)cc3)c(CCN)n2)cc1	.	.	-8.1*	i	i	i	i	i
O=[N+]([O-])c1ccc(N2CCCCC2)nc1	i	-0.02	-5.79*	i	i	i	60.4%*	i
CCO[C@H]1OC(C(=O)N2CCN(C)CC2)=C[C@@H](c2ccc(Br)cc2)[C@@H]1CCCO	i	-0.02	i	i	i	i	.	.
Cc1ccc(OCCCN2CCOCC2)c([N+](=O)[O-])c1	i	-0.6	-6.08*	i	i	i	i	i
Cc1ccsc1CNC12CC3CC(CC(C3)C1)C2	i	-2	-6.55*	i	i	i	13.8%*	-13.5*
Cc1cc(NC(=O)CCC(=O)N(Cc2ccccc2)C2(C(=O)NC3CCCCC3)CCCC2)no1	i	0	-5.61*	i	i	i	i	i
Cc1ccc2c(COC(=O)c3c(C)noc3C)cc(=O)oc2c1	i	-0.67	-5.86*	i	i	i	i	i
CCn1c(CNc2ccc(OC)cc2)nnc1SCC(=O)Nc1ccc(F)cc1	i	1.26	i	i	i	i	.	.
O=C(O)C1OC(C(=O)O)C(C(=O)O)C1C(=O)O (stereo not drawn)	.	.	.	.	i	.	.	.
O=C1C(Oc2ccccc2)C(c2cccs2)N1Cc1ccc2c(c1)OCO2 (stereo not drawn)	i	-0.63	i	i	i	i	.	.
CN1CCN(S(=O)(=O)c2cccc(C(=O)Nc3ccc(Br)cc3Br)c2)CC1	i	-0.35	-10.4*	i	i	i	8.7%*	i
CCN(CC)S(=O)(=O)c1ccc(/C=C/C(=O)NC2CCCCC2)cc1	i	1.6	-7.05*	i	i	i	45.6%*	i
C/C(=N\NC(=O)c1ccccc1O)C1C(=O)c2ccccc2C1=O	i	0.93	-5.03*	i	i	i	31.4%*	i
